Experimental findings from PubChem BioAssay (EPA / NIEHS) are described below.

Calls of active or inactive are those of the source. Rule for the calls: active = hit-call score of the fitted dose curve at least 0.9, where 1 is the maximum; inactive = score below 0.9.

By AC50 is commonly meant the concentration giving half of the maximal activity seen.

Conditions in all cases: mRNA level, 48 h; actives raise or lower the signal
Read-out in test [1]: ATP-citrate lyase (ACLY), ACLY (gene 47)
The test can be described thus: LTEA_HepaRG_ACLY: Life Technologies and Expression Analysis (LTEA) Assay for ATP-citrate lyase (ACLY) using HepaRG (AID 2283466). Summed up:
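Differentiated human HepaRG cells in serum-free induction medium exposed 48 h, in duplicate, to eight half-log concentrations from 100 uM top in 0.5% DMSO; ACLY mRNA measured by qRT-PCR, normalized to ACTB, GAPDH, POLR2A, fitted bidirectionally versus DMSO.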

Read-out in test [2]: Peroxisomal acyl-coenzyme A oxidase 1 (ACOX1) gene, ACOX1 (gene 51)
Kind of test: LTEA_HepaRG_ACOX1: Life Technologies and Expression Analysis (LTEA) Assay for Peroxisomal acyl-coenzyme A oxidase 1 (ACOX1) gene using HepaRG (AID 2283467). Summed up:
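Differentiated human HepaRG cells were exposed in duplicate for 48 h in serum-free induction medium to eight half-log concentrations up to 100 uM in 0.5% DMSO. ACOX1 mRNA was then quantified by TaqMan qRT-PCR, normalized to ACTB, GAPDH and POLR2A.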

Read-out in test [3]: Alkaline Phosphatase, Placental (ALPP) gene, ALPP (gene 250)
Kind of test: LTEA_HepaRG_ALPP: Life Technologies and Expression Analysis (LTEA) Assay for Alkaline Phosphatase, Placental (ALPP) gene using HepaRG (AID 2283468). Summed up:
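Expression of ALPP was quantified by qRT-PCR against three housekeeping genes in human HepaRG cultures treated for 48 h with an eight-point concentration series up to 100 uM. Activity in either direction was fitted relative to 0.5% DMSO.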

Read-out in test [4]: Bcl-2 (BAD) gene, BAD (gene 572)
The test can be described thus: LTEA_HepaRG_BAD: Life Technologies and Expression Analysis (LTEA) Assay for Bcl-2 (BAD) gene using HepaRG (AID 2283469). Summed up:
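Differentiated human HepaRG cells in serum-free induction medium were exposed in duplicate for 48 h to eight concentrations (top 100 uM, half-log steps, 0.5% DMSO). BAD mRNA was quantified by qRT-PCR normalised to ACTB, GAPDH and POLR2A, with bidirectional fitting versus DMSO.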

Read-out in test [5]: Bcl-2 (BAX) gene, BAX (gene 581)
Kind of test: LTEA_HepaRG_BAX: Life Technologies and Expression Analysis (LTEA) Assay for Bcl-2 (BAX) gene using HepaRG (AID 2283470). Summed up:
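HepaRG (human liver), 48 h exposure, duplicate wells. 8-pt curve, half-log from 100 uM, 0.5% DMSO. BAX transcript by TaqMan qRT-PCR; ACTB/GAPDH/POLR2A normalization; gain or loss vs DMSO baseline.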

Read-out in test [6]: adenosine kinase (ADK) gene, ADK (gene 132)
The test can be described thus: LTEA_HepaRG_ADK: Life Technologies and Expression Analysis (LTEA) Assay for adenosine kinase (ADK) gene using HepaRG (AID 2283471). A digest of the protocol:
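Differentiated HepaRG cells dosed 48 h in serum-free induction medium, 0.5% DMSO vehicle, eight half-log concentrations from 100 uM, in duplicate. ADK mRNA by TaqMan qRT-PCR normalised to ACTB, GAPDH, POLR2A; bidirectional fit versus DMSO.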

Read-out in test [7]: Alpha-fetoprotein (AFP) gene, AFP (gene 174)
Kind of test: LTEA_HepaRG_AFP: Life Technologies and Expression Analysis (LTEA) Assay for Alpha-fetoprotein (AFP) gene using HepaRG (AID 2283472). A digest of the protocol: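 HepaRG, single lot; 48 h post-plating -> serum-free induction medium; cpd 8-pt, 100 uM top, half-log, 0.5% DMSO, duplicate, 48 h. RNA -> qRT-PCR AFP, norm ACTB/GAPDH/POLR2A. Bidirectional fit vs DMSO.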

Read-out in test [8]: BCL2L11 (gene 10018)
Kind of test: LTEA_HepaRG_BCL2L11: Life Technologies and Expression Analysis (LTEA) Assay for Bcl-2 (BCL2L11) gene using HepaRG (AID 2283473). Summed up:
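Cells were plated, cultured 48 h, switched to serum-free induction medium, then dosed in duplicate for 48 h at eight half-log concentrations up to 100 uM. Lysates underwent RNA isolation and TaqMan qRT-PCR; gain or loss versus DMSO was fitted.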

Read-out in test [9]: Apolipoprotein A-V (APOA5) gene, APOA5 (gene 116519)
The test can be described thus: LTEA_HepaRG_APOA5: Life Technologies and Expression Analysis (LTEA) Assay for Apolipoprotein A-V (APOA5) gene using HepaRG (AID 2283474). Summed up:
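Human liver HepaRG cells are treated 48 h with test chemicals (100 uM top, half-log dilutions, 0.5% DMSO). APOA5 mRNA induction or loss is measured by qRT-PCR relative to vehicle.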

Read-out in test [10]: Apoptosis regulator Bcl-2 (Homo sapiens) (UniProt P10415)
The test can be described thus: LTEA_HepaRG_BCL2: Life Technologies and Expression Analysis (LTEA) Assay for Bcl-2 gene using HepaRG (AID 2283475). A digest of the protocol:
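HepaRG, plated 48 h then switched to serum-free induction medium; dosed 48 h, 8 conc. (max 100 uM, half-log steps), duplicate, 0.5% DMSO. Lysis in RLT, RNA isolated, TaqMan qRT-PCR for BCL2; ACTB/GAPDH/POLR2A normalisation; bidirectional fit vs DMSO.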

Read-out in test [11]: Bcl-2 (BID) gene, BID (gene 637)
The test can be described thus: LTEA_HepaRG_BID: Life Technologies and Expression Analysis (LTEA) Assay for Bcl-2 (BID) gene using HepaRG (AID 2283476). A digest of the protocol:
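Transcript levels of BID, measured by qRT-PCR and normalized to three housekeeping genes, were fitted bidirectionally against DMSO controls. Cells were HepaRG, dosed 48 h at up to 100 uM.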

Read-out in test [12]: Caspase-3 (Homo sapiens) (UniProt P42574)
The test can be described thus: LTEA_HepaRG_CASP3: Life Technologies and Expression Analysis (LTEA) Assay for cysteine-aspartic acid protease (CASP3) using HepaRG (AID 2283477). Summed up: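 In HepaRG liver cells dosed for 48 h at up to 100 uM (eight-point, duplicate), CASP3 expression changes are scored by qRT-PCR. Activity is fitted in both directions with 0.5% DMSO as baseline.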

Read-out in test [13]: Cytochrome P450 (CYP24A1), CYP24A1 (gene 1591)
The test can be described thus: LTEA_HepaRG_CYP24A1: Life Technologies and Expression Analysis (LTEA) Assay for Cytochrome P450 (CYP24A1) using HepaRG (AID 2283478). A digest of the protocol: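 Human liver HepaRG cultures receive each chemical for 48 h across an eight-point half-log series topping at 100 uM in 0.5% DMSO. Induction or suppression of CYP24A1 mRNA is scored relative to vehicle after housekeeping-gene normalization.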

Read-out in test [14]: Cytochrome P450 (CYP1A2), CYP1A2 (gene 1544)
Kind of test: LTEA_HepaRG_CYP1A2: Life Technologies and Expression Analysis (LTEA) Assay for Cytochrome P450 (CYP1A2) using HepaRG (AID 2283479). A digest of the protocol:
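Assesses CYP1A2 mRNA in human HepaRG liver cells after 48 h chemical exposure at up to 100 uM. Values come from qRT-PCR with bidirectional curve fitting relative to DMSO.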

Read-out in test [15]: cysteine-aspartic acid protease (CASP8), CASP8 (gene 841)
The test can be described thus: LTEA_HepaRG_CASP8: Life Technologies and Expression Analysis (LTEA) Assay for cysteine-aspartic acid protease (CASP8) using HepaRG (AID 2283480). A digest of the protocol:
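Differentiated human HepaRG cells, plated 48 h then switched to serum-free induction medium, were exposed in duplicate for 48 h to 8 half-log concentrations up to 100 uM in 0.5% DMSO. CASP8 mRNA was quantified by qRT-PCR, normalized to ACTB/GAPDH/POLR2A.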

Read-out in test [16]: Cytochrome P450 (CYP2B6), CYP2B6 (gene 1555)
Kind of test: LTEA_HepaRG_CYP2B6: Life Technologies and Expression Analysis (LTEA) Assay for Cytochrome P450 (CYP2B6) using HepaRG (AID 2283481). Summed up: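 Using 48 h treatment of HepaRG cells in serum-free induction medium, concentrations spanned half-log steps from 100 uM in 0.5% DMSO vehicle. CYP2B6 mRNA induction or loss is scored by qRT-PCR against DMSO.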

Read-out in test [17]: Cytochrome P450 2C19 (Homo sapiens) (UniProt P33261)
Kind of test: LTEA_HepaRG_CYP2C19: Life Technologies and Expression Analysis (LTEA) Assay for CYP2C19 using HepaRG (AID 2283482). Summed up:
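Human HepaRG liver cells received test chemicals for 48 h (highest 100 uM, half-log dilutions in 0.5% DMSO). CYP2C19 mRNA induction or loss is read by multiplexed qRT-PCR and fitted in both directions versus vehicle.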

Read-out in test [18]: CYP2C8 (gene 1558)
The test can be described thus: LTEA_HepaRG_CYP2C8: Life Technologies and Expression Analysis (LTEA) Assay for CYP2C8 using HepaRG (AID 2283483). A digest of the protocol:
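Differentiated human HepaRG cells were exposed for 48 h in serum-free induction medium to eight half-log concentrations up to 100 uM in 0.5% DMSO, in duplicate. CYP2C8 mRNA was measured by TaqMan qRT-PCR, normalized to ACTB, GAPDH and POLR2A, and fitted bidirectionally against DMSO.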

Read-out in test [19]: CYP2C9 (gene 1559)
The test can be described thus: LTEA_HepaRG_CYP2C9: Life Technologies and Expression Analysis (LTEA) Assay for CYP2C9 using HepaRG (AID 2283484). A digest of the protocol:
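Differentiated human HepaRG cells were exposed 48 h in serum-free induction medium to eight half-log concentrations up to 100 uM in 0.5% DMSO. CYP2C9 mRNA was measured by qRT-PCR, normalized to ACTB, GAPDH and POLR2A, and fitted bidirectionally against DMSO.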

Read-out in test [20]: CYP2E1 (gene 1571)
The test can be described thus: LTEA_HepaRG_CYP2E1: Life Technologies and Expression Analysis (LTEA) Assay for CYP2E1 using HepaRG (AID 2283485). A digest of the protocol:
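Human liver line HepaRG, plated 48 h, then serum-free induction medium + chemical x 48 h; 8-pt CRC from 100 uM, half-log, 0.5% DMSO, n=2. Readout: CYP2E1 mRNA qRT-PCR vs ACTB/GAPDH/POLR2A; bidirectional fit vs DMSO.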

Sequence of Apoptosis regulator Bcl-2 (Homo sapiens) (P10415 whole entry, looked up): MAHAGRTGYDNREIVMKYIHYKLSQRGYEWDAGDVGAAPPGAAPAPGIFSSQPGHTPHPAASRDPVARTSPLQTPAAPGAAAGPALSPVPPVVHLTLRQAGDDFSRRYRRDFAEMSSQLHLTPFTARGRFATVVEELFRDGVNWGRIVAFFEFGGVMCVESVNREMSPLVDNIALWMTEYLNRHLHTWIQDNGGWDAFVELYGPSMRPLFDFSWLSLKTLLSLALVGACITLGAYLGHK
Sequence of Caspase-3 (Homo sapiens) (P42574 whole entry, looked up): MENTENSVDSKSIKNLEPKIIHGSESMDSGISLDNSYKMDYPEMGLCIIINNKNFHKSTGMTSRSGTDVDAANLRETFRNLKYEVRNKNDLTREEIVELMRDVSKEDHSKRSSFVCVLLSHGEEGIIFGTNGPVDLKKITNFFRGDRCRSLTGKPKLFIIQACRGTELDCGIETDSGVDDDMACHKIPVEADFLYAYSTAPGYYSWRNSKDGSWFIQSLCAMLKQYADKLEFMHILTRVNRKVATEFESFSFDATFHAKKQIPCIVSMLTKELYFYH
Sequence of Cytochrome P450 2C19 (Homo sapiens) (P33261 whole entry, looked up): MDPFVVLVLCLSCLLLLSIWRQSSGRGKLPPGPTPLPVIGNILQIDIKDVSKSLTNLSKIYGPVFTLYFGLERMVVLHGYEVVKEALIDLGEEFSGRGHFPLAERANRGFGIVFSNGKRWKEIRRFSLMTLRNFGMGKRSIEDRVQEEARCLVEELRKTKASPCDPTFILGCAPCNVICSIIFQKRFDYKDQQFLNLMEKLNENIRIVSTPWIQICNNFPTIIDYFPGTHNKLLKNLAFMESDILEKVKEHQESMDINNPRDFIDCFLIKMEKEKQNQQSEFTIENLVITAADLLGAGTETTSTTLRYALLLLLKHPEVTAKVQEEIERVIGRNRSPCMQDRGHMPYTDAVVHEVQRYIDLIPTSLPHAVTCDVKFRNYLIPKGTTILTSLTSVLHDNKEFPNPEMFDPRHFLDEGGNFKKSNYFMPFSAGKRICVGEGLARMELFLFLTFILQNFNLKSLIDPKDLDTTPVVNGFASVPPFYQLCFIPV

`CCC(C)(CC)c1cc(NC(=O)c2c(OC)cccc2OC)on1`: the result in [1], in test [2], in test [3], in test [4], in test [5] and in test [6] was inactive. The call in test [8], in [9], in [10], in [11], in [12] and in test [13] was inactive. Further, the compound was classed as inactive in test [15] and in [19]. In addition, the AC50 in [7] was 28.9 µM (active); in [14] it was 10.3 µM (active); in test [16], 3.2 µM (active); in test [17], 2.36 µM (active); in [18], 3.26 µM (active); in [20] it was 15 µM (active).
Regarding `Clc1ccc(Cl)cc1`, the compound was classed as inactive in [1], in [2], in test [3], in test [4], in test [5] and in test [6]. Further, the compound was called inactive in test [7], in test [8], in test [9], in test [10], in [11] and in test [12]. Also, the result in test [13], in test [14], in test [15], in test [16], in test [17] and in [18] was inactive. Further, the compound was classed as inactive in test [19] and in test [20].
For the compound `Oc1ccc(C(c2ccc(O)cc2)(C(F)(F)F)C(F)(F)F)cc1`, the call in test [1], in [4], in test [5], in test [7], in test [9] and in test [10] was inactive. For the same compound, the result in [11], in [12], in test [13], in [14], in test [15] and in [18] was inactive. In addition, in [19], the compound was classed as inactive. The AC50 in test [2] is 83.8 µM (active); in test [3] it was 83 µM (active); in test [6], 81.6 µM (active); in [8] it was 78.9 µM (active); in test [16], 92 µM (active); in test [17] it was 85.8 µM (active). Further, the concentration at half-maximal activity (AC50) in test [20] was 79.4 µM (active).
